Bioassay records deposited in PubChem BioAssay by National Center for Advancing Translational Sciences (NCATS).
D2 ag-1 = HTS Assay for Allosteric Agonists of the Human D2 Dopamine Receptor: Primary Screen for Agonists; HEK293 T-REx D2 cells, calcium flux agonist mode; D(2) dopamine receptor (Homo sapiens), P14416; 0.53% of 340,000 active; activation, % at 2 µM;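 active means activation over 3 SD above normal in the single-dose calcium agonist read, cut at about 30% in these data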; further: 0% is about no effect
Target sequence (P14416 whole entry, looked up): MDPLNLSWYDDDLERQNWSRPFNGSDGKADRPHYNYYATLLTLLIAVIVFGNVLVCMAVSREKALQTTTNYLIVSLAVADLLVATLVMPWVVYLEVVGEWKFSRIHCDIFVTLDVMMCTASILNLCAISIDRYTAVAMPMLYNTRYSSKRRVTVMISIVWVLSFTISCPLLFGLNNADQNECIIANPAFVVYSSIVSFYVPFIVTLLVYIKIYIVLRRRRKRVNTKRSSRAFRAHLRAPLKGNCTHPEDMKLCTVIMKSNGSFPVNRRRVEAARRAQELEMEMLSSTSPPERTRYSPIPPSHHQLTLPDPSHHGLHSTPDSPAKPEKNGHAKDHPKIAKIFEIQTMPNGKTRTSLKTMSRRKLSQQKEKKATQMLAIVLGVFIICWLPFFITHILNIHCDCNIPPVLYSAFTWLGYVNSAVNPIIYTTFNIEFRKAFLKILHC
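HEK293 Trex D2 cells, tetracycline-induced, o/n 30 C 5% CO2; no-wash Ca dye, RT 30–90 min; 10-cycle baseline, 23 nl cpd added, kinetic Ca read 180 s; agonist hits = positive Ca response.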
D2 PAM-1 = HTS Assay for Positive Allosteric Modulators of the Human D2 Dopamine Receptor: Primary Screen for Potentiators | D(2) dopamine receptor (Homo sapiens), P14416 | HEK293 T-REx D2, calcium flux, EC20 dopamine potentiation | potentiation, % at 10 µM | 0.34% of 340,000 active | AID 485347, 2010;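 active means potentiation over 3 SD above the plate norm, cut at about 30% in these data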; further: 0% is about no effect
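Potentiation of an EC20 dopamine calcium response measured kinetically over 180 s, after a preceding 180 s compound-only read flagging agonists. Cells: inducible Hek293 Trex D2 line, 4000/well, cultured overnight at 30 C before dye loading.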
D2 PAM-2 = Beta-Arrestin HTS for Positive Allosteric Modulators of the Human D2 Dopamine Receptor: Potentiators; DiscoveRx D2 beta-arrestin cells, luminescence, 90 min; 100% = 57 uM dopamine signal; D(2) dopamine receptor (Homo sapiens), P14416; 0.23% of 360,000 active; AID 624464, 2012; potentiation, % (no concentration beside the values); in the data active means potentiation above about 50%
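D2 cells co-treated with compound plus 50 nM dopamine (EC20) for 90 min at 37 deg C to detect potentiation. Beta-arrestin recruitment was read as enzyme-fragment luminescence after 1 h at ambient temperature. Full response was set by 57 uM dopamine.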
D2 ag-2 = Beta-Arrestin HTS for Positive Allosteric Modulators of the Human D2 Dopamine Receptor: Agonists; D(2) dopamine receptor (Homo sapiens), P14416; DiscoveRx PathHunter D2 beta-arrestin, luminescence, 90 min; 100% = 57 uM dopamine signal; activation, % (concentration not given with the values); 0.084% of 360,000 active; in the data active means activation above about 40%
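DiscoveRx PathHunter D2 beta-arrestin cells (2,100/well) attached overnight, then compound-stimulated 90 min at 37 C in HBSS/10 mM HEPES/0.1% Tween-20 buffer; beta-galactosidase complementation read by luminescence after 1 h at ambient temperature. Dopamine 57 uM final (EC100) as control.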
LDHA block = qHTS assay for inhibitors of human lactate dehydrogenase. purified LDHA, NADH/diaphorase-resazurin fluorescence; hits give low values. activity change, % (values are at about 110 or 230 µM). 0.15% of 480,000 active; in the data active means activity change below about -30%;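 further: plate controls were DMSO wells for no effect and wells without enzyme for full effect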
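LDH5 2 nM; NADH 0.06 mM, pyruvate 0.2 mM; 200 mM Tris pH 7.4, EDTA, Tween-20; 5 min RT. Detection: diaphorase 0.133 mg/mL + resazurin 37 µM, fluorescence ex540/em590 at 0 and 20 min; normalized to enzyme-free and DMSO wells.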
D2 antag = HTS Assay for Allosteric Antagonists of the Human D2 Dopamine Receptor: Primary Screen for Antagonists | D(2) dopamine receptor (Homo sapiens), P14416 | HEK293 TREx D2 cells, calcium flux, dopamine EC80 | inhibition, % at 10 µM | 2% of 340,000 active | AID 485344, 2010; in the data active means inhibition above about 30%; inactive means below that, where a call was filed; further: 0% is about no effect
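Measurement of antagonist activity uses fluorescent calcium dye in inducible HEK293 T-REx D2 cells: 10 s baseline, compound addition with 180 s read, EC80 dopamine addition with a further 180 s read.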
Starred values were filed as active, the others as inactive; ? = inconclusive; . = no result shown. This is a sample that favours compounds with a hit; in the whole collection about 2.1% have one here.

SMILES	D2 ag-1	D2 PAM-1	D2 PAM-2	D2 ag-2	LDHA block	D2 antag
CCCCCCc1cc2cc(-c3nnc(-c4ccccc4O)o3)c(=O)oc2cc1O	39.0*	-6.1	2.0	5.9	1.2	19.5
CCN1CCN(c2ncnc3scc(-c4ccc(C)c(C)c4)c23)CC1	8.6	-0.8	-1.3	12.8	-6.5	7.7
COc1ccc(NC(=O)CN2CCN(c3ccccc3F)CC2)cc1	-0.3	6.3	-41.5	-1.2	1.7	-0.7
Cc1cc2nc3c(=O)n(C4CCCCC4)c(=O)[nH]c3nc2cc1N	61.4*	-4.4	9.3	5.4	23.8	-27.6
CN1C(=O)C(NC(=O)C(=O)NCCc2c[nH]c3ccc(Cl)cc23)c2ccccc21 (stereo not given)	.	.	.	.	4.9	.
CCN1CCN(CCC(=O)Nc2ccccc2OC)CC1	-0.8	0.6	-16.0	-2.3	-5.9	-5.4
COc1cc(C2CC(=O)N3CN(c4cccc(Cl)c4)CSC3=C2C#N)ccc1O (stereo not given)	.	.	.	.	10.1	.
CCOC(=O)c1ccccc1NC(=O)C1CC(=O)N(C2CCCCC2)C1 (stereo not given)	0.5	-21.7	-4.9	-3.9	-2.0	41.4*
COC(=O)[C@]1(CC(C)C)N[C@H](c2ccc(SC3CCCCC3)c(OC)c2)[C@@H]2C(=O)N(C)C(=O)[C@@H]21	-0.2	32.3*	-7.8	-0.6	-0.2	0.2
CCCN1CCCc2cc(CN)ccc21	-0.1	-8.8	50.4*	3.6	23.8	9.0
COc1ccc(NC(=O)Cn2c(C(=O)c3ccc(Cl)cc3)nc3ccccc32)cc1OC	.	.	.	.	-2.0	.
COC(=O)C1=C(C)OC(=O)C1(NC(=O)c1ccccc1)C(F)(F)F (stereo not given)	.	.	.	.	7.5	.
COc1cc(C2C3=C(CCCC3=O)Nc3nc(SCc4ccccc4)[nH]c(=O)c32)cc(OC)c1O (stereo not given)	.	.	.	.	68.0	.
Cc1cc(Br)ccc1N=C1C(=O)Nc2ccccc21	-0.3	-0.8	-7.8	-16.2	3.8	58.9*
CCn1c(C)cc(C(=O)CSc2nnnn2C2CCCC2)c1C	-0.3	-3.6	-15.7	-1.5	-1.3	30.4*
O=C(Nc1cccc(Cl)c1)Nc1c[nH]c(=O)[nH]c1=O	0.5	-10.1	-4.3	4.1	-9.5	34.3*
Cc1cc(Br)ccc1OCCn1ccnc1	0.3	-3.2	-10.3	70.5*	-18.5	4.9
O=C(NCc1ccc(F)cc1)C1CCN(S(=O)(=O)c2cccc3nonc23)CC1	-0.1	31.9*	-2.0	-1.6	-4.9	-7.5
O=C(CC1SC(N2CCOCC2)=NC1=O)Nc1ccccc1Cl (stereo not given)	-0.6	-25.3	-7.0	-0.4	-8.1	39.7*
CC(C)N(C(=O)/C=C/c1cccc([N+](=O)[O-])c1)C(C)C	0.7	19.3	-9.3	-0.7	-0.6	24.3
CCOC(=O)N1CCN(CCC(=O)Nc2ccccc2OC)CC1	2.3	-5.9	-12.1	-1.0	-10.6	50.0*
CN(C)S(=O)(=O)c1cccc(-c2csc(N/N=C/c3ccco3)n2)c1	-0.1	7.6	5.7	?	-4.2	2.1
N#Cc1ccc(C(=O)OCCOc2cccc(Cl)c2)cc1	.	.	.	.	22.2	.
COc1ccccc1NC(=O)CN1CCCCC1	0.5	-7.4	-6.5	-4.2	-7.5	7.3
COc1ccc(-n2nc([N+](=O)[O-])c(=NCCC3=CCCCC3)n2O)cc1	0.2	-1.9	74.2*	50.5*	-3.6	14.2
SMILES	D2 ag-1	D2 PAM-1	D2 PAM-2	D2 ag-2	LDHA block	D2 antag
CN(C)CC/C=C1/c2ccccc2Sc2ccc(Cl)cc21	-0.8	-25.7	-35.7	-6.0	-11.7	102.5*
CC(OC(=O)C1=CN2CCS(=O)(=O)N=C2C=C1)C(=O)Nc1ccccc1 (stereo not given)	.	.	.	.	-2.7	.
CCN(CCC(=O)Nc1cc([N+](=O)[O-])ccc1OC)Cc1ccccc1	1.4	-24.7	-38.7	-1.3	-4.5	78.9*
Cc1ccc(Cn2ncc3c(N4CCN(C)CC4)ncnc32)cc1	-0.4	-33.4	-10.6	5.4	-4.1	54.6*
CC1(C)CC(N2CCOCC2)=CC(=[N+]2CCOCC2)C1	2.4	2.6	-23.3	-1.6	-10.4	-7.0
Cc1ccccc1-c1nnc(SCc2coc(-c3cccs3)n2)n1C	.	.	.	.	0.7	.
COC(=O)Nc1nc2c(C)cccc2s1	0.3	-6.2	-13.6	-2.2	6.0	37.9*
O=C(Nc1ccc(O)cc1C(=O)O)c1cccs1	0.0	25.2	9.5	-0.6	-2.3	34.6*
O=C(Nc1cccc(CNCCc2c[nH]c3ccccc23)c1)c1ccccc1Cl	21.6	-33.9	-24.4	-4.4	-6.3	72.4*
NC(=O)CC(NC(=O)c1ccccc1)c1ccc(NCC2CC2)c([N+](=O)[O-])c1 (stereo not given)	0.2	-0.6	-9.2	-6.1	-5.0	6.8
CCN(CC)S(=O)(=O)c1ccc(N2CCCCC2)c(NC(=O)/C(C#N)=C/c2ccc(OC)cc2)c1	-0.4	-0.2	8.7	0.8	-1.4	1.3
Cc1ccc(C(=O)NC(=S)Nc2cccnc2Cl)cc1	-2.2	40.1*	-15.8	-6.8	-0.8	-6.5
COc1cccc(C(=O)O[C@H]2[C@H](Cc3ccccc3)NS(=O)(=O)[C@H]3C[C@@H]4C=C[C@]23O4)c1	.	.	-2.8	-2.6	1.0	.
N#Cc1c(/N=C/c2c(F)cccc2Cl)sc2c1CCCC2	.	.	.	.	-0.2	.
C#CCNC(=O)NC(CC)c1ccc(C)cc1 (stereo not given)	.	.	.	.	6.4	.
Cc1ccc(C(=O)Nc2cccc(C(F)(F)F)c2)cc1Nc1cncnc1	-1.2	-23.4	-1.3	3.3	0.3	33.2*
c1ccc2c(c1)CCN2CC1CCNCC1	.	.	.	.	2.1	.
CCOc1ccccc1-n1c(SCC(=O)N2CCCC2)nnc1-c1ccc(O)cc1	-0.5	30.8*	-2.8	-0.4	-4.8	1.8
CSc1ccc(/C=N\Nc2nncn2N)cc1	-0.3	1.9	-3.3	43.4*	22.5	3.7
